The full ranking holds about 16,000 sequences; the median of “Z-score” is about -0.37, and the highest 2% start at about 3.1. What follows is part of a selection rich in the highest values, with near analogues and random picks from the rest.
Each sequence was assayed on RBM10 RRM1-ZnF-RRM2 (GST-tagged construct) (assay: RNAcompete 7-mer binding Z-score; higher = stronger binding preference).
Procedure: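 RNAcompete: 20 pmol GST-tagged RBM10 RNA-binding constructs were incubated with a designed RNA pool of about 241,000 sequences up to 41 nt (1.5 nmol) on glutathione beads for 30 min at 4 °C and washed. Bound RNAs were identified by microarray hybridisation. Each RNA 7-mer is scored by a one-sided Z-score of its enrichment, computed over probes that contain the 7-mer within longer pool sequences.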

Sequence | RNAcompete 7-mer binding Z-score
UUAAAGC | -0.439
AAUAUAC | -0.26
CCAGCUA | -0.719
AGUAUAU | -0.351
GCGUGAG | 1.01
AGAUGCU | -0.777
UAGGAAA | 1.6
GGAGUCA | 1.05
AGCAGGU | 1.74
AACAGUG | 0.654
UCGGAAC | 0.0532
GAGGGGC | 2.44
AGGGACG | 2.37
CUAUCGA | -0.781
AGAAUGU | 0.184
AAGGAAG | 4.04
GGGAAUA | 3.15
AAAAGGU | 2.52
GGGGAGA | 2.53
UGCCACC | -0.759
AAGGUAG | 3.82
CGUGCGA | -0.209
GGGUGGG | 4.11

Sequence | RNAcompete 7-mer binding Z-score
UCUUUUG | -0.632
UUUGGAU | -0.125
AGGCCUC | -0.828
ACAUCCU | -0.839
UGGUGUG | 2.21
GGGGAUU | 2.36
CGGGUUG | 2.32
UAUGGGA | 2.76
UAGGAGG | 2.94
UUGGGGC | 2.04
GGGUGGU | 4.19
UGAAGGG | 3.56
UCAGAGU | 0.0786
UUCGGCU | -0.61
CGAGGCG | 1.5
CUCGCGU | -0.635
GGGUAUG | 3.69
GUAGUGA | 1.1
CGGAUGG | 1.87
GUGGCGG | 3.22
UCAAUUC | -0.752
UGGGGGU | 3.25
AAAGGUA | 3.53

Sequence | RNAcompete 7-mer binding Z-score
GCGGGAG | 2.64
UUAAGGA | 0.982
AUUAUCG | -0.402
AGAAUGA | 0.275
AAGGGCC | 1.53
CAGGGAG | 3.08
GGGUUAG | 4.04
GUCGUCU | -0.417
GGGGGGC | 2
UACUCGC | -0.548
GAGGGAC | 2.02
UUCAUUU | -0.737
CUAGGGG | 1.97
ACAUCAG | -0.191
UAGGGGA | 3.81
GCCAAAC | -0.573
GACGGGA | 2.3
GGUGUCG | 1.21
CGUAGGG | 2.3
GGGUGAC | 2.92
UGUACUU | -0.715
CAAGUGA | 0.228
GUUCACG | -0.355

Sequence | RNAcompete 7-mer binding Z-score
AAGGGGA | 4.44
UCGUUCA | -0.508
GUCGAGG | 1.9
ACAGGGC | 2.36
UCGGGAA | 1.4
GGAGGGA | 3.6
AGAUGGA | 2.92
UAUGAAC | -0.195
AACAGGG | 3.73
GAAGGAC | 2.8
GGGAUAC | 2.71
GCCUACC | -0.726
CGGGAUG | 2.31
AAGGUGG | 4.32
AGUCCAA | -0.464
AAGUGGA | 3.2
GUGAGGG | 4
UAAUGGG | 2.89
CUGUGGG | 1.63
GGGAGUG | 3.84
UUGAGGC | 0.341
AGAGGCA | 0.421

Reference: the supplement of paper PMC5499739
